NPC1 promoter act: activators of NPC1 promoter | Huh7 NPC1 promoter luciferase reporter, 24 h | Potency, µM (top dose mostly 9.22 µM), for the others: at the highest dose activation, most hits filed as activators | 2.4% of 320,000 active | AID 485313; further: % of control where 0% means no effect; nearly all actives have a fitted effect of over 60% in size
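Cells: Huh7 expressing luciferase under the NPC1 promoter, 1500/well. Seeded 2 h, compound added, incubated 24 h at 37 °C. Luciferase reagent, 10 min ambient, then luminescence.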
FLuc counter: inhibits or activates purified firefly luciferase, miR-21 counter-screen; 6.9% of 360,000 active; purified FLuc, Km substrates, luminescence inhibition; P08659; Potency, µM (titrated, usually from 57.5 µM), inactives show top-dose activity change, negative = inhibition, actives largely listed as inhibitors; AID 588342;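 further: plate controls were vehicle for no effect and reference inhibitor for full effect; nearly all actives have a fitted effect of over 55% in size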
Target sequence (P08659 whole entry, looked up): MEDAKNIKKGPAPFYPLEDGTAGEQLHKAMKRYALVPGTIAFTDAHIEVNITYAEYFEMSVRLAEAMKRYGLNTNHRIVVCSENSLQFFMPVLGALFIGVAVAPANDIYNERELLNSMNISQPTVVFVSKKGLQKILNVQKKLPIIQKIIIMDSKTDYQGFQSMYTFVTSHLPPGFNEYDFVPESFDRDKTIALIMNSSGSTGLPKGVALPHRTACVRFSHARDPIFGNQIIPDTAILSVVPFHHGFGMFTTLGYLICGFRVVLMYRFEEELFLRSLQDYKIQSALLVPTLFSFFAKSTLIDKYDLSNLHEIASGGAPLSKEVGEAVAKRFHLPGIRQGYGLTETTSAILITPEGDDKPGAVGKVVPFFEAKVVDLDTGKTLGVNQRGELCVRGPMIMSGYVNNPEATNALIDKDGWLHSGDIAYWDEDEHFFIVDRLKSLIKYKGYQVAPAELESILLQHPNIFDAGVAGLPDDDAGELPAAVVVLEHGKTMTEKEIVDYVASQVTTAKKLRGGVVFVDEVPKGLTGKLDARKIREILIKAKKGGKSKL
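Purified P. pyralis luciferase, 10 nM final, with Km-level 10 uM D-luciferin and 10 uM ATP in 50 mM Tris acetate pH 7.5, 10 mM Mg acetate, 0.01% Tween-20, 0.05% BSA; 6-point qHTS titration about 60 µM downward; luminescence read.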
p53 reactivation: mutant p53 re-activation in reporter cells; Potency, µM (doses to about 92.2 µM), inactives show at the highest dose activity change, positive = activation, hits mostly activators; H1299 p53-A138V BP100-luciferase reporter, luminescence, 24 h; AID 504706; 0.063% of 320,000 active; further: % of control where 0% means no effect; nearly all actives have a fitted effect of over 45% in size
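p53-null H1299 cells stably carrying temperature-sensitive p53-A138V and a BP100-luciferase reporter were pinned with compounds (4-point, 1:5 series) and held 24 hrs at 37 deg C. Luminescence was read 10 min after detection reagent.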
SMN2 splice up: SMN2 splice variant enhancement. HEK293 SMN2-luciferase splicing reporter, luminescence, 30-36 h. AID 1458. 2.8% of 210,000 active. Potency, µM (highest dose often 46.1 µM), inactives show at the top dose activity change, positive = activation, hits mostly activators; further: % of control where 0% means no effect; nearly all actives have a fitted effect of over 55% in size
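HEK293 cells carry an SMN2 minigene-luciferase reporter in which exon 7 inclusion puts luciferase in frame. Cells were seeded at 2000 cells/well, attached for 10-12 hours, then exposed to compounds for 30-36 hours at 37C before ONE-Glo luminescence.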
Rab9 prom act: activators of Rab9 promoter; Huh7 Rab9 promoter-luciferase reporter, luminescence, 24 h; Potency, µM (titrated, usually from 9.22 µM), for inactives: top-dose activation, negative = inhibition, usual class: activators; 2.8% of 320,000 active; AID 485297; further: % of control where 0% means no effect; nearly all actives have a fitted effect of over 60% in size
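Using Huh7 cells stably transfected with Rab9 promoter–luciferase, compounds were incubated 24 h at 37 °C, 5% CO2; luciferase luminescence was read 10 min after reagent addition.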
ELG1 genotox: induces genotoxicity in HEK293T cells with luciferase-tagged ELG1. HEK293T ELG1-luciferase reporter, luminescence, 16 h. Potency, µM (titrated, usually from 46 µM), for inactives: at the highest dose activity change, positive = activation, hits mostly activators. 1.3% of 330,000 active; further: % of control where 0% means no effect; nearly all actives have a fitted effect of over 60% in size
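16 hr compound incubation (37 °C, 5% CO2) of HEK293T cells carrying luciferase-tagged ELG1; luciferase then measured by ONE-Glo luminescence after 30 min at RT.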
An asterisk follows results filed as active; u = inconclusive; x = no result shown; [ ] = remark or other dose. Compounds with a hit are over-represented: about 7.4% of the library has one in this group of screens. The call rests on the fitted dose curve; in most records, active means well fitted curve in the direction sought with a large enough effect; inconclusive means small, poorly fitted or top-dose-only effect, or another doubt; inactive means no such curve, though single readings can be large; an effect the other way counts as inactive or inconclusive. Potency means the concentration at half of the fitted maximal effect.

SMILES	NPC1 promoter act	FLuc counter	p53 reactivation	SMN2 splice up	Rab9 prom act	ELG1 genotox
O=C(CSc1nc2ccccc2o1)c1ccccc1	u	10.7µM*	u	17.2%	u	11.1%
CC(C)(C)N1C(=O)c2ccc(C(=O)Nc3ccc(C(=O)O)cc3)cc2C1=O	6.7%	10.7µM*	1.5%	x	5.8%	-0.6%
CCOc1ccc(CC(=O)Nc2c(C(=O)c3ccc(C)cc3)oc3ccccc23)cc1OCC	x	-0.6%	x	-1.0%	x	x
COc1ccc(-c2ncncc2-c2ccccc2)c(O)c1	0.0%	-1.6%	-0.1%	x	5.7%	-11.9%
CCn1c(O)c(C=NC2CCCC(C)C2C)sc1=S (centres undefined)	u	15.1µM*	u	x	u	u
NCCNC(=O)c1c(NC(=O)c2ccccc2)sc2c1CCCC2	-1.9%	u	x	x	-2.6%	11.3%
CC(C)C(=O)Nc1nc(-c2ccc([N+](=O)[O-])cc2)cs1	17.7%	u	u	-21.3%	23.7%	-0.4%
Cc1ccc(Cl)cc1NC(=O)CN1C(=O)CSc2ccc(S(=O)(=O)N3CCCC3)cc21	x	4.5%	x	x	x	x
COc1ccc(N(C(=O)c2ccco2)C(C(=O)NC2CCCC2)c2cc(OC)c(OC)c(OC)c2)cc1 (centres undefined)	-0.9%	-1.7%	x	x	-1.1%	u
CN(Cc1ccccn1)C(=O)C1CCC(=O)N(Cc2cccc(C(F)(F)F)c2)C1 (centres undefined)	-3.0%	-0.7%	3.1%	x	-3.2%	-0.3%
O=C1NC(=S)S/C1=C\c1coc2ccccc2c1=O	4.9%	19µM*	6.8%	2.0%	u	7.8%
O=C(O)c1ccccc1/C=N/NC(=O)c1cc(-c2ccco2)nc2ccccc12	-5.0%	0.953µM*	-1.5%	x	13.5%	-1.5%
N#Cc1ccccc1S(=O)(=O)N1CCCC(c2nc3c(nnn3Cc3cccc(Cl)c3)c(=O)[nH]2)C1 (centres undefined)	x	-17.8%	x	-8.1%	x	x
COc1ccc(NC(=O)c2ccc(COc3ccccc3)o2)cc1	-1.8%	23.9µM*	-7.8%	-22.2%	-0.7%	-0.5%
Cc1ccc(NC(=O)c2ocnc2C)cc1Cl	u	12µM*	u	14.1µM*	3.16µM*	u
CC(=O)c1c(C)nn(-c2ccccc2)c1C	-0.7%	1.5%	-3.7%	x	-5.7%	-0.5%
O=[N+]([O-])c1ccc(N=Cc2sc3ccccc3c2O)cc1	22.2%	u	u	25.1µM*	u	8.2µM*
CCc1ccc(C(=O)COC(=O)c2cccs2)cc1	2.51µM*	0.19µM*	u	-10.7%	1.41µM*	4.47µM*
Cc1ccc(/C=N/Nc2nc3ccccc3[nH]2)s1	2.82µM*	5.36µM*	u	10µM*	2.24µM*	u
CN(Cc1ccon1)C(=O)C1CCC(=O)N(CCc2ccc(Cl)cc2)C1 (centres undefined)	-1.9%	-2.3%	x	x	-0.4%	4.5%
Cc1ccc(-c2nnc(CCC(=O)N(C)Cc3nccs3)o2)s1	-2.1%	7.1%	0.3%	x	-10.6%	9.8%
CC(=O)c1ccc(NC(=O)COC(=O)c2ccccc2N=Nc2ccc(N(C)C)cc2)cc1	1.2%	5.36µM*	u	u	11.8%	-2.8%
Cc1ccc(CCNC(=O)c2cnc3c(-c4ccc(F)cc4)c(C)nn3c2C)cc1	x	0.3%	x	x	x	x
COc1ccc(-c2nc(CS(=O)(=O)CC(=O)NC3CCC(C)CC3)c(C)o2)cc1 (centres undefined)	-2.5%	-10.4%	-2.7%	x	-3.8%	-0.7%
COc1ccc(-c2cc(C(=O)NCC3CCCO3)c3cc(C)ccc3n2)cc1 (centres undefined)	15.8%	2.13µM*	12.4%	u	20.6%	3.1%
SMILES	NPC1 promoter act	FLuc counter	p53 reactivation	SMN2 splice up	Rab9 prom act	ELG1 genotox
O=C(COc1ccccc1Cl)Nc1cc(NC(=O)COc2ccccc2Cl)cc(C(=O)O)c1	u	u	-5.2%	x	3.98µM*	u
O=C(CSc1ncnc2c1oc1ccccc12)c1cccs1	2.82µM*	u	20.0%	23.9%	3.98µM*	u
CC(C)C(=O)N1CCN(c2nc(-c3ccc(Cl)cc3)cs2)CC1	-5.7%	-0.9%	0.4%	x	-6.1%	2.8%
O=C(Nc1nnc(C2CCCCC2)s1)c1cccs1	2.24µM*	4.78µM*	u	14.1µM*	2.82µM*	u
Cc1ccc(-c2cn3nc(C)c(C)nc3n2)cc1	u	0.675µM*	-3.6%	0.501µM*	0.178µM*	u
CN(C)c1ccc(C(=C2C=CC(=[N+](C)C)C=C2)c2c(O)c(S(=O)(=O)O)cc3cc(S(=O)(=O)O)ccc23)cc1	x	x	x	-42.9%[9.22 µM]	x	x
COc1ccc(C(=O)Nc2ccccc2C(=O)Nc2cccnc2)cc1	29.5%	4.26µM*	11.3%	x	25.7%	u
Cc1ccnc(NC(=O)c2ccccc2NC(=O)C(C)(C)C)c1	-17.8%	4.4%	4.0%	8.9%	-3.7%	-3.2%
COc1cccc(OCc2nc3ccccc3[nH]2)c1	3.16µM*	6.75µM*	u	12.6µM*	3.55µM*	u
CCOC(=O)C1CCN(C(=O)c2nn(-c3ccc(OC)cc3)c(=O)c3c2c2ccccc2n3C)CC1	x	1.6%	x	-3.1%	x	x
